Holding throughout (assay type): functional
Test [1] concerns the target Solute carrier family 2, facilitated glucose transporter member 1 (Homo sapiens) (UniProt P11166). As to the kind of experiment: ST_JUDE_LEISH: Cytotoxicity at 2uM final concentration against transgenic Leishmania Mexicana promastigotes LmGLUT1 that are glucose transport deficient and complemented with the human glucose transporter GLUT1. Activity is measured by DNA content using SYBR green in vitro.

Test [2] has as its target Hexose transporter 1 (Plasmodium falciparum) (UniProt O97467). The experiment in a line: ST_JUDE_LEISH: Cytotoxicity at 2uM final concentration against transgenic Leishmania Mexicana promastigotes LmPfHT that are glucose transport deficient and complemented with the Plasmodium falciparum hexose transporter. Activity is measured by DNA content using SYBR green in vitro.

In test [3] the target is Glucose transporter (Leishmania mexicana) (UniProt O61059). As to the kind of experiment: ST_JUDE_LEISH: Cytotoxicity at 2uM final concentration against transgenic Leishmania Mexicana promastigotes LmGT2 that are glucose transport deficient and complemented with the L. Mexicana glucose transporter 2. Activity is measured by DNA content using SYBR green in vitro.

The text below walks through data of ChEMBL document CHEMBL3433997, “St. Jude Leishmania screening dataset” (2016).

Molecules are shown by their SMILES.

For orientation: inhibition means the relative decrease from the control value, in per cent.

Chain of Solute carrier family 2, facilitated glucose transporter member 1 (Homo sapiens) (P11166 whole entry): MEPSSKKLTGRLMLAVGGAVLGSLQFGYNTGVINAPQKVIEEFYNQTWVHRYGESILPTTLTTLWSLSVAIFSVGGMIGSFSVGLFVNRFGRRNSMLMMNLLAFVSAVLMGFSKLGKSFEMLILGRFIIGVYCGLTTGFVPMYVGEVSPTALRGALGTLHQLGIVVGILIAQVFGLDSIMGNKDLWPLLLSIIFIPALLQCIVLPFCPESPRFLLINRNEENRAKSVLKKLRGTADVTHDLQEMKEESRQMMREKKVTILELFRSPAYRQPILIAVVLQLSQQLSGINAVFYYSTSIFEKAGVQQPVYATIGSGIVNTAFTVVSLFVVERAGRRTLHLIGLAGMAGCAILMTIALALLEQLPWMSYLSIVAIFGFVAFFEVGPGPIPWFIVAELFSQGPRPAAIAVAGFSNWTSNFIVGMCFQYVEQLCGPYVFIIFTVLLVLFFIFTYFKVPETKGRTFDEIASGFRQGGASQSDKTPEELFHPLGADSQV

With `COc1ccc2[nH]c3ccccc3c(=O)c2c1`, the figures for the inhibition in test [1], in test [2] and in test [3] were -0.87%, 0.99% and 6.72%, respectively.
Taken in the same sequence, the figures for `CCN(CCCN1CCCCC1)c1cc(C)nc(Nc2ccc(Cl)c(C(F)(F)F)c2)n1` were 0.03%, -0.3% and -1.78%.
In the same order, the values of `COc1c(OC)c(OC)c2ccccc2c1CNCCCCCCNCc1c(OC)c(OC)c(OC)c2ccccc12` are 7.56%, 7.58% and 0.02%.
